Screening results (PubChem)
hgDAF-12 ag: H. glycines DAF-12 receptor agonists, primary screen, cell-based, luminescence, HEK293, GAL4 fusion, UAS-luciferase | Nuclear hormone receptor DAF-12 (Heterodera glycines), GAL4 fusion | HEK293 GAL4-hgDAF12 UAS-luciferase reporter, agonist luminescence; normalized to butyrate control | 1.8% of 370,000 active | AID 687014, 2013 | activation, % at 6.8 µM;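 active means activation above a cutoff set at the mean of all screened compounds plus 3 SD, cut at about 10% in these data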;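 further: 0% = DMSO wells and 100% = sodium butyrate wells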
ssDAF12 agonist: S. stercoralis DAF-12 nuclear receptor activators, primary screen, cell-based, luminescence, HEK293, GRIP1 co-expression, lit1-tk-luc; Nuclear hormone receptor DAF-12 (Strongyloides stercoralis); HEK293 ssDAF-12/GRIP1 lit1-tk-luc reporter; % of 3 µM dafachronic acid response; activation, % at 6.8 µM; 1% of 370,000 active;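 active means activation above the mean over all tested compounds plus 3 SD, cut at about 0.9% in these data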;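 further: 0% = DMSO-only wells and 100% = 3 µM delta7-dafachronic acid wells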
DAX1 inh-1: DAX1 (NR0B1) inhibitors on StAR promoter, primary screen, cell-based, luminescence, SF-1 (NR5A1), full-length DAX-1; HEK293T StAR-luciferase reporter, SF-1/DAX-1 repression relief; 1.1% of 370,000 active; AID 652010, 2013; inhibition, % at 6.8 µM;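 active means inhibition above the mean over all tested compounds plus 3 SD, cut at about 3.6% in these data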;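 further: 0% = DAX-1 cells with DMSO and 100% = cells lacking DAX-1 with DMSO; higher inhibition means more luminescence from relief of DAX-1 repression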
DAX1 inh-2: DAX1 (NR0B1) inhibitors, primary screen, cell-based, HEK293, Gal4-DAX1, luciferase luminescence; Nuclear receptor subfamily 0 group B member 1 (Homo sapiens), P51843; HEK293 Gal4-DAX1 luciferase reporter; inhibition, % at 6.75 µM; 0.99% of 340,000 active; AID 504766, 2011;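 active means inhibition above the mean over all tested compounds plus 3 SD, cut at about 4.2% in these data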;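 further: 0% = DAX1-transfected cells with DMSO and 100% = empty-vector control cells with DMSO; inhibition shows as a rise in luminescence from relieved DAX1 repression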
Target sequence (P51843 207-470 limits assumed): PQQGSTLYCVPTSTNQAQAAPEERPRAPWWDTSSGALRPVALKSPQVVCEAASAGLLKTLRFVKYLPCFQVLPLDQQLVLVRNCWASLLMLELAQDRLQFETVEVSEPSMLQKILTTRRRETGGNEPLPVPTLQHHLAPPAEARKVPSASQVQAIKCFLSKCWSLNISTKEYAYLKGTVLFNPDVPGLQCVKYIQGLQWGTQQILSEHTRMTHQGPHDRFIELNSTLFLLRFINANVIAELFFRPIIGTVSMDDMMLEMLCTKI
SMARCA2 act: SMARCA2 (BRM) function activators, primary screen, cell-based, luminescence, high throughput | MG213 cells, MMTV-luciferase reporter, dexamethasone, overnight | activation, % at 9.1 µM | 1% of 370,000 active | AID 652017, 2013; in the data active means activation above about 7.8%;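 further: 0% = vehicle wells and 100% = reference activator wells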
hcDAF12 agonist: H. contortus DAF-12 nuclear receptor activators, primary screen, cell-based, luminescence, HEK293, lit1-tk-luc reporter; activation, % at 6.8 µM; HEK293 hcDAF-12 lit1-tk-luc reporter; 0% DMSO, 100% Δ7-dafachronic acid; 1.4% of 370,000 active;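 active means activation above the mean of all tested compounds plus 3 SD, cut at about 5.5% in these data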;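 further: 100% = response to 3 µM Δ7-dafachronic acid high control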
DAX1 inh confirm: DAX1 (NR0B1) inhibitors relieving SF-1 repression, confirmation, cell-based, luminescence, HEK293T, full-length DAX-1, SF-1 activated StAR promoter; 87% of 2,400 active; inhibition, % at 6.8 µM; HEK293T StAR-promoter luciferase reporter, SF-1/DAX-1 repression; shares compounds with DAX1 inh-1;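 active means inhibition above the average of every tested compound plus 3 SD, cut at about 3.8% in these data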;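 further: 0% = DAX-1 cells with DMSO and 100% = no DAX-1 control cells with DMSO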
SF1 AF2mut Luc: StAR reporter signal changes without DAX1, counter-screen for DAX1 inhibitor project, cell-based, luminescence, AF-2 mutant SF-1, transactivation; shares compounds with DAX1 inh-1; HEK293 StAR-luciferase, SF-1 AF2 mutant; inhibition, % at 6.8 µM; 78% of 2,400 active;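 active means inhibition above the mean of all tested compounds plus 3 SD, cut at about 3% in these data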;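 further: 0% = DAX-1 transfected cells with DMSO and 100% = cells without DAX-1 with DMSO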
SMARCA2 act conf: SMARCA2 (BRM) function activators, confirmation, cell-based, luminescence, triplicate | 30% of 3,500 active | MG213 cells, MMTV-luciferase with dexamethasone, overnight; MG213 cells expressing E1A, Rb sequestered; DMSO wells 0%, reference activator 100% | shares compounds with SMARCA2 act | activation, % at 9.1 µM;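 active means activation above its plate's cutoff, the mean activation of tested wells plus 3 SD, cut at about 7.9% in these data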
GAL4-VP16 Luc: GAL4-VP16 luciferase reporter activation, counter-screen for SMARCA2 (BRM) activator project, cell-based, pG5luc, luminescence, high throughput; activation, % at 9.1 µM; HEK293 GAL4-VP16 pG5luc reporter; scaled: DMSO wells 0%, SAHA wells 100%; shares compounds with SMARCA2 act; 41% of 3,500 active;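 active means activation above the solvent-only control well mean plus 3 SD, averaged across control plates, cut at about 5.2% in these data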
LXR ag: LXR agonists, Gal4 luciferase reporter, confirmation, counter-screen for hcDAF-12 agonist project, cell-based, luminescence, HEK293, H. contortus campaign; shares compounds with hcDAF12 agonist; HEK293 Gal4-LXR tk-luc reporter, 24 h; normalized: DMSO 0%, positive control 100%; activation, % at 6.8 µM; 3,400 tested, under 10 active; AID 743027, 2013;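 active means mean percent activation of the reporter above a cutoff set as the average over tested compounds plus their standard deviation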
Target sequence (P55055 whole entry, looked up, the tested form may be a part): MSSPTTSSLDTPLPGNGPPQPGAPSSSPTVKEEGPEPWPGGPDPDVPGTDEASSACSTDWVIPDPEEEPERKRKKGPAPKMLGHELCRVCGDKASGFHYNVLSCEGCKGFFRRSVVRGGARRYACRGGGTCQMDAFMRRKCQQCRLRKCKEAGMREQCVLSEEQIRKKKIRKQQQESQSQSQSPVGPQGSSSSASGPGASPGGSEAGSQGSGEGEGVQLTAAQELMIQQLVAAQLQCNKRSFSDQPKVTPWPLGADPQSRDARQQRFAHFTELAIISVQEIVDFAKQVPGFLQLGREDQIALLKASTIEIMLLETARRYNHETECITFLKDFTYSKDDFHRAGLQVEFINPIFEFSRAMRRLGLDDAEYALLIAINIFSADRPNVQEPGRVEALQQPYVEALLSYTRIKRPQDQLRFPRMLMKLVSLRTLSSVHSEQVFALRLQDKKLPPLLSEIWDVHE
hcDAF12 conf: H. contortus DAF-12 receptor agonists, confirmation, cell-based, luminescence, HEK293, lit1-tk-luc, triplicate; shares compounds with hcDAF12 agonist; HEK293 hcDAF-12 lit1-tk-luc reporter; % of Δ7-dafachronic acid response; activation, % at 6.8 µM; 61% of 3,400 active; AID 743032, 2013;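 active means mean activation across triplicate tests above the threshold derived from the earlier primary screen, cut at about 5.5% in these data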;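 further: 0% = DMSO only wells and 100% = 3 µM Δ7-dafachronic acid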
hgDAF12 conf: H. glycines DAF-12 receptor agonists, confirmation, cell-based, luminescence, HEK293, GAL4-LBD fusion; shares compounds with hgDAF-12 ag; HEK293 GAL4-hgDAF12 luciferase reporter, agonist mode; percent of butyrate response; activation, % at 6.8 µM; 80% of 3,300 active; AID 743050, 2013;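 active means mean activation over triplicate wells above the hit cutoff derived from the earlier primary screen, cut at about 11% in these data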;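 further: 0% = DMSO low control and 100% = 2 mM sodium butyrate high control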
LXRb DAF12 ctr: LXR agonists, Gal4 luciferase reporter, confirmation, counter-screen for hgDAF-12 agonist project, cell-based, luminescence, HEK293, H. glycines campaign; shares compounds with hgDAF-12 ag; 24 h; activation, % at 6.8 µM; 3,300 tested, under 10 active; AID 743051, 2013;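 active means mean activation of the triplicate above a set limit carried over from the primary screen, none filed active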
Numbers without * were called inactive; x = no result given. A selection: hits, their analogues and other compounds. The true share with any hit is near 4.8%.

SMILES | hgDAF-12 ag | ssDAF12 agonist | DAX1 inh-1 | DAX1 inh-2 | SMARCA2 act | hcDAF12 agonist | DAX1 inh confirm | SF1 AF2mut Luc | hgDAF12 conf | LXRb DAF12 ctr | others
COc1ccc(OC)c(NC(=O)c2cccc(S(=O)(=O)N(Cc3ccccc3)c3ccccc3OC)c2)c1 | 3 | 0 | 0 | -1 | -3 | 2 | x | x | x | x
CC1=NN(c2ccccc2)C(=O)C1c1ccccc1 (stereo unspecified) | 0 | -1 | -1 | -1 | -2 | -2 | x | x | x | x
COc1ccc(C)cc1S(=O)(=O)N1CCN(C(=O)c2ncoc2-c2cccc(C)c2)CC1 | -2 | 0 | 0 | 0 | 0 | 4 | x | x | x | x
Cc1cccn2c(=O)c3cc(C(=O)NCCCOC(C)C)sc3nc12 | -1 | -1 | 0 | 2 | 0 | 1 | x | x | x | x
Cc1cccnc1NC(=O)c1ccc(S(=O)(=O)N2CCCCC2)cc1 | 2 | -1 | 2 | 2 | -3 | 0 | x | x | x | x
OCCN1CCN(c2cnc(-c3ccsc3)cn2)CC1 | 17* | 1 | 5.9* | x | 2 | 5 | 10.0* | 6.2* | 13* | 1
COc1cccc(CCNC(=O)c2cc(COc3ccc(C)c(C)c3)on2)c1OC | 14* | 0 | 4.6* | 4.4* | 1 | 4 | 7.8* | 3.4* | 16* | 1
CCCCNC(=O)NC(C(=O)OC)C12CC3CC(CC(C3)C1)C2 (stereo unspecified) | -3 | -2 | 0 | -1 | -1 | 1 | x | x | x | x
Cn1nnc2cc(NC(=O)Nc3ccccc3F)ccc21 | 15* | 0 | 7.4* | 2 | 7 | 4 | 9.8* | 4.4* | 14* | 1
CC1=Nc2ccccc2N=C(N)C1c1ccccc1 (stereo unspecified) | 18* | 1.5* | 5.1* | 1 | 4 | 7.4* | 3.7* | 4.3* | 13* | 0 | LXR ag=0;hcDAF12 conf=3
CCOc1ccc(-c2ccc(SCC)nn2)cc1 | 24* | 0 | 7.9* | 0 | 5 | 5 | 14* | 6.7* | 19* | 1
NC(=O)CSc1ccc(S(=O)(=O)N2CCOCC2)cn1 | 4 | -1 | 1 | 1 | -4 | -1 | x | x | x | x
CC(=O)Nc1ccc2nc(-c3ccccc3)cn2c1 | 21* | 1 | 6.0* | 1 | 8.8* | 4 | 10.0* | 6.6* | 17* | 1 | SMARCA2 act conf=9.4*;GAL4-VP16 Luc=7.6*
CC1CCN(S(=O)(=O)c2ccc(C(=O)Nc3ncccc3O)cc2)CC1 | 16* | 0 | 6.3* | 3 | -3 | 0 | 8.4* | 4.3* | 15* | 0
Fc1ccc(CNc2ncccn2)cc1 | 1 | -1 | 0 | -2 | -1 | -1 | x | x | x | x
COc1ccccc1NC(=O)CCn1c(=S)oc2ccccc21 | -2 | -2 | 0 | 2 | 1 | 0 | x | x | x | x
COc1ccc2oc(C(=O)Nc3nc(C)cs3)c(C)c2c1 | 21* | 1.1* | 6.9* | 1 | 2 | 9.9* | 10* | 6.6* | 20* | 1 | LXR ag=2;hcDAF12 conf=12*
O=c1c2ccc(Cl)cc2[nH]c(=S)n1Cc1cccnc1 | 2 | -1 | 0 | 3 | 4 | 1 | x | x | x | x
O=C(Nc1cccnc1Cl)c1ccc2c(Cl)c3c(nc2c1)CCC3 | 17* | 0 | 5.0* | 2 | 5 | 6 | 16* | 6.1* | 20* | 1
NNc1nc2ccc(Cl)cc2s1 | 3 | 0 | 0 | 1 | 1 | 6 | x | x | x | x
CCSc1ccc(-c2ccc(C)cc2)nn1 | 20* | 0 | 11* | 1 | 13* | 11* | 17* | 7.4* | 17* | 1 | SMARCA2 act conf=14*;GAL4-VP16 Luc=9.5*;LXR ag=2;hcDAF12 conf=6.1*
O=c1c(-c2ccco2)nc2ccccc2n1C(c1ccccc1)c1nc2ccccc2[nH]1 (stereo unspecified) | 16* | 0 | 4.7* | x | 11* | 5 | 3 | 2 | 10 | 0 | SMARCA2 act conf=8.9*;GAL4-VP16 Luc=5.6*
